In the supplement of paper PMC10338343:
± gives the standard deviation.

Each sequence was assayed on MILI (PIWIL2) piRISC loaded with piRNA #1 (26 nt) (assay: pre-steady-state target cleavage rate (min^-1); guide: piRNA #1 5'p-UGAGGUAGUAGGUUGUAUAGUAUCCA; higher = faster piRNA-guided slicing of the target). Settings: auxiliary factor: 500 nM mouse GTSF1.
Outline: (§1)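 A burst-and-steady-state fit was used to obtain the pre-steady-state cleavage rate. The input data were sequencing reads of uncleaved targets, normalised to depth and to weakly complementary targets, from a […] transcribed, DNA-blocked target RNA library mixed with 1 nM active affinity-purified piRISC holding one synthetic guide, with or without 500 nM GTSF1 partner protein, in HEPES–potassium acetate buffer at 33 °C for 0–8 or 0–960 min. Three trials were pooled and k3 was capped at 0.0001 min^-1.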

Going from GGAGUGGAUACUUACAACCUACUACCUCA to GGAGACCAUACUAUACAACCUAGUUCCUCA, the “pre-steady-state target cleavage rate” value falls from 0.141 ± 0.012 to 0.0546 ± 0.018.

Compared with GGAGACGAUACUAUACAACCUACUUCCACA, GGAGGGGAUACUAUACAACCUACUACCUCA is higher in “pre-steady-state target cleavage rate” value: 0.0194 ± 0.0082 for the first, 0.203 ± 0.0091 for the second.

GGAGACCAUAUCUAUACAACCUACUACCUCA and GGAGUGGAUACAUUACAACCUACUACCUCA are within error of each other in “pre-steady-state target cleavage rate” value: 0.138 ± 0.015 for the first, 0.152 ± 0.012 for the second.

GGAGACCUAACCAUACAACCUACUACCUCA and GGAGACCAAAGUAUACAACCUACUACCUCA are within error of each other in “pre-steady-state target cleavage rate” value: 0.12 ± 0.072 for the first, 0.0438 ± 0.0093 for the second.

Compared with GGAGAGGAUACUAUACAACCUCACUACCUCA, GGAGUGGAGUACUAUACAACCUACUACCUCA is higher in “pre-steady-state target cleavage rate” value: 0.00456 ± 0.0027 for the first, 0.153 ± 0.0099 for the second.

Compared with GGAGAGGAUACUAUACAACCAUACUACCUCA, GGAGACCUUACUAUACAACCUACUAUCUCA is higher in “pre-steady-state target cleavage rate” value: 0.00709 ± 0.0019 for the first, 0.0879 ± 0.0097 for the second.

Going from GGAGAGGAUACUAUACAACCUACGACCUCA to GGAGUGGAUACUAUACAACCUACUAUCCUCA, the “pre-steady-state target cleavage rate” value falls from 0.1 ± 0.013 to 0.05 ± 0.0077.

Compared with GGAGAGGAUACUAUACUACCUUCUACCUCA, GGAGACCAUACUAUACAACCUUCUACCUCA is lower in “pre-steady-state target cleavage rate” value: 0.0158 ± 0.0024 for the first, 0.00761 ± 0.0026 for the second.

First: GGAGAGGAUAGUAUACAACCUUCUACCUCA
Second: GGAGUGGAUACUCUACAACCUACUACCUCA
The “pre-steady-state target cleavage rate” value of the first is lower: 0.00649 ± 0.004 for the first, 0.194 ± 0.011 for the second.

First: GGAGUGGAUACUAUACAAGCUUCUACCUCA
Second: GGAGACCACACUAUACAACCUACUACCUCA
The “pre-steady-state target cleavage rate” value of the first is lower: 0.0391 ± 0.0037 for the first, 0.221 ± 0.042 for the second.

GGAGACGAUGCUAUACAACCUACUACCUCA and GGAGACGAUACAAUACUACCUACUACCUCA are within error of each other in “pre-steady-state target cleavage rate” value: 0.194 ± 0.021 for the first, 0.201 ± 0.017 for the second.

First: GGAGACGCUACUAUACAACCUACUACCUCA
Second: GGAGAGGAUAGUAUACAUCCUACUACCUCA
The “pre-steady-state target cleavage rate” value of the first is higher: 0.228 ± 0.019 for the first, 0.0609 ± 0.011 for the second.

First: GGAGACGAUACUAUUCAACCUACUACCACA
Second: GGAGUGGUUAGUAUACAACCUACUACCUCA
The “pre-steady-state target cleavage rate” value of the first is higher: 0.161 ± 0.014 for the first, 0.105 ± 0.011 for the second.

Compared with GGAGACGAUACUGUACAACCUACUACCUCA, GGAGUGGAUACUAUACAACGUACUACGUCA is lower in “pre-steady-state target cleavage rate” value: 0.169 ± 0.018 for the first, 0.0108 ± 0.0027 for the second.

First: GGAGUGGAUACUUUACAACGUACUACCUCA
Second: GGAGAGGAGACUAUACAACCUACUACCUCA
The “pre-steady-state target cleavage rate” value of the first is lower: 0.0295 ± 0.0029 for the first, 0.25 ± 0.052 for the second.

GGAGACCUAACUAUACAACCCACUACCUCA and GGAGACCAUACUAUACAACCUCACUACCUCA are within error of each other in “pre-steady-state target cleavage rate” value: 0.0098 ± 0.0041 for the first, 0.00609 ± 0.0028 for the second.

Going from GGAGACCUUACUUUACAACCUACUACCUCA to GGAGACAAUACUAUACAACCUACUACCUCA, the “pre-steady-state target cleavage rate” value rises from 0.129 ± 0.01 to 0.253 ± 0.021.

First: GGAGACCAUACUAUACAAGCUACUACCUCA
Second: GGAGACGAUACUAUACAACCUAGUACCACA
The “pre-steady-state target cleavage rate” value of the first is higher: 0.253 ± 0.02 for the first, 0.00571 ± 0.0053 for the second.

Compared with GGAGUGGAUACUAUAUCAACCUACUACCUCA, GGAGACCAUACUAUACAAACCUACUACCUCA is lower in “pre-steady-state target cleavage rate” value: 0.143 ± 0.013 for the first, 0.0045 ± 0.003 for the second.

GGAGAGGAUACUAUACAACCUACUACCCA and GGAGACCUUACUAUACAACCUACUUCCUCA are within error of each other in “pre-steady-state target cleavage rate” value: 0.0505 ± 0.014 for the first, 0.0805 ± 0.016 for the second.

The sequences below were run on EfPiwi piRISC loaded with piRNA #1 (26 nt) (assay: pre-steady-state target cleavage rate (min^-1); auxiliary factor: 500 nM Ephydatia muelleri Gtsf1; guide: piRNA #1 5'p-UGAGGUAGUAGGUUGUAUAGUAUCCA; MIWI and MILI are mouse PIWI proteins and EfPiwi is from a freshwater sponge; tags in brackets are library labels; higher = faster piRNA-guided slicing of the target). Settings: not given.
Outline: as §1

First: GGAGUGGAUACUUACAACCUACUACCUCA
Second: GGAGACCAUACUAUACAACCUAGUUCCUCA
The “pre-steady-state target cleavage rate” value of the first is higher: 0.0233 ± 0.011 for the first, 0.00549 ± 0.0029 for the second.

Going from GGAGACGAUACUAUACAACCUACUUCCACA to GGAGGGGAUACUAUACAACCUACUACCUCA, the “pre-steady-state target cleavage rate” value rises from 0.00373 ± 0.0021 to 0.209 ± 0.067.

Compared with GGAGACCAUAUCUAUACAACCUACUACCUCA, GGAGUGGAUACAUUACAACCUACUACCUCA is lower in “pre-steady-state target cleavage rate” value: 0.124 ± 0.051 for the first, 0.00715 ± 0.0034 for the second.

GGAGACCUAACCAUACAACCUACUACCUCA and GGAGACCAAAGUAUACAACCUACUACCUCA are within error of each other in “pre-steady-state target cleavage rate” value: 0.0143 ± 0.0069 for the first, 0.0166 ± 0.0082 for the second.

GGAGAGGAUACUAUACAACCUCACUACCUCA and GGAGUGGAGUACUAUACAACCUACUACCUCA are within error of each other in “pre-steady-state target cleavage rate” value: 0.00378 ± 0.0026 for the first, 0.0116 ± 0.0055 for the second.

GGAGAGGAUACUAUACAACCAUACUACCUCA and GGAGACCUUACUAUACAACCUACUAUCUCA are within error of each other in “pre-steady-state target cleavage rate” value: 0.00323 ± 0.0026 for the first, 0.00831 ± 0.0039 for the second.

GGAGAGGAUACUAUACAACCUACGACCUCA and GGAGUGGAUACUAUACAACCUACUAUCCUCA are within error of each other in “pre-steady-state target cleavage rate” value: 0.00309 ± 0.0016 for the first, 0.00685 ± 0.0028 for the second.

GGAGAGGAUACUAUACUACCUUCUACCUCA and GGAGACCAUACUAUACAACCUUCUACCUCA are within error of each other in “pre-steady-state target cleavage rate” value: 0.00328 ± 0.0026 for the first, 0.00625 ± 0.0028 for the second.

GGAGAGGAUAGUAUACAACCUUCUACCUCA and GGAGUGGAUACUCUACAACCUACUACCUCA are within error of each other in “pre-steady-state target cleavage rate” value: 0.00304 ± 0.0024 for the first, 0.00588 ± 0.0041 for the second.

First: GGAGUGGAUACUAUACAAGCUUCUACCUCA
Second: GGAGACCACACUAUACAACCUACUACCUCA
The “pre-steady-state target cleavage rate” value of the first is lower: 0.00507 ± 0.0021 for the first, 0.0344 ± 0.015 for the second.

GGAGACGAUGCUAUACAACCUACUACCUCA and GGAGACGAUACAAUACUACCUACUACCUCA are within error of each other in “pre-steady-state target cleavage rate” value: 0.00734 ± 0.0042 for the first, 0.00238 ± 0.0021 for the second.

Compared with GGAGACGCUACUAUACAACCUACUACCUCA, GGAGAGGAUAGUAUACAUCCUACUACCUCA is lower in “pre-steady-state target cleavage rate” value: 0.163 ± 0.051 for the first, 0.00316 ± 0.0022 for the second.

GGAGACGAUACUAUUCAACCUACUACCACA and GGAGUGGUUAGUAUACAACCUACUACCUCA are within error of each other in “pre-steady-state target cleavage rate” value: 0.00322 ± 0.0017 for the first, 0.00533 ± 0.0036 for the second.

First: GGAGACGAUACUGUACAACCUACUACCUCA
Second: GGAGUGGAUACUAUACAACGUACUACGUCA
The “pre-steady-state target cleavage rate” value of the first is higher: 0.0777 ± 0.025 for the first, 0.0036 ± 0.0015 for the second.

Compared with GGAGUGGAUACUUUACAACGUACUACCUCA, GGAGAGGAGACUAUACAACCUACUACCUCA is higher in “pre-steady-state target cleavage rate” value: 0.00254 ± 0.0014 for the first, 0.0151 ± 0.0058 for the second.

GGAGACCUAACUAUACAACCCACUACCUCA and GGAGACCAUACUAUACAACCUCACUACCUCA are within error of each other in “pre-steady-state target cleavage rate” value: 0.00404 ± 0.0036 for the first, 0.0127 ± 0.0078 for the second.

Going from GGAGACCUUACUUUACAACCUACUACCUCA to GGAGACAAUACUAUACAACCUACUACCUCA, the “pre-steady-state target cleavage rate” value rises from 0.00728 ± 0.0042 to 0.0606 ± 0.023.

GGAGACCAUACUAUACAAGCUACUACCUCA and GGAGACGAUACUAUACAACCUAGUACCACA are within error of each other in “pre-steady-state target cleavage rate” value: 0.00377 ± 0.0015 for the first, 0.00488 ± 0.0029 for the second.

Going from GGAGUGGAUACUAUAUCAACCUACUACCUCA to GGAGACCAUACUAUACAAACCUACUACCUCA, the “pre-steady-state target cleavage rate” value falls from 0.0851 ± 0.03 to 0.00703 ± 0.0028.

GGAGAGGAUACUAUACAACCUACUACCCA and GGAGACCUUACUAUACAACCUACUUCCUCA are within error of each other in “pre-steady-state target cleavage rate” value: 0.0052 ± 0.0025 for the first, 0.0038 ± 0.0028 for the second.
